# Laboratory results reported in PubChem BioAssay.
# Where “and” joins values, the source holds several entries; their conditions need not be identical. Equal entries are not always repeated. Records with an inconclusive call do not appear. For some of these results: Results with a measured potency or affinity are listed apart. Calls of active or inactive are those of the source. Unless noted, how the calls were made is not given here.
# Assays:
# [1] = target: ATP-dependent translocase ABCB1 (Homo sapiens) (UniProt P08183); assay: P-glycoprotein substrate transport blockade – cell-based (AID 377; in the data active means fluorescence slope change above about 50%); conditions: MDR1-expressing cells, fluorescent substrate accumulation slope; stronger effect = higher value; concentration not given here
# [2] = compounds altering viability of human ES cells (AID 493140); conditions: human embryonic stem cell survival screen; stronger effect = higher value;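 further: cells exposed to compounds for four days before counting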
# [3] = P. berghei load reduction in hepatocytes – cell-based, HepG2, luciferase luminescence, HepG2 viability, primary screen (AID 624349; in the data active means parasite load remaining mostly below about 12%, no sharp cut-off; inactive means mostly above about 10%;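 further: 100% = mean of DMSO negative control wells on the same plate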); conditions: P. berghei liver stage in HepG2, luciferase luminescence, concentration not given here; parasite load remaining: stronger effect = lower value; viability: measured here: HepG2 viability without parasites
# [4] = target: 6-phosphogluconate dehydrogenase, decarboxylating (Homo sapiens) (UniProt P52209); assay: inhibition of human phosphogluconate dehydrogenase – biochemical, recombinant enzyme, NADPH absorbance, primary screen (AID 1159550;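 active means at least 20% inhibition of 6-phosphogluconate dehydrogenase activity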); conditions: recombinant 6PGD, NADPH absorbance 341 nm; at 10 µM; stronger effect = higher value
# [5] = system: Aerobactin synthetase IucA (Klebsiella pneumoniae, hypervirulent); assay: biochemical IucA inhibition screen of LOPAC library by absorbance (AID 1346212); conditions: IucA enzyme assay, absorbance (OD) readout; stronger effect = lower value;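 tested at 8 µM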;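 further: 100% = no compound wells and 0% = no enzyme wells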
# [6] = viability loss with induced miR-34 in A549 – imaging, A549 dox-inducible miR-34, nuclei and caspase counts, primary screen (AID 1347080;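 active means compounds whose cell count with miR-34 switched on is under 0.7 times the count with it off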); conditions: A549 miR-34 inducible, Hoechst nuclei count, 48 h
# [7] = MELAS cybrid and Rieske KO viability enhancers – cell-based, MELAS cybrids, Rieske KO mouse fibroblasts, CellTiter-Glo, primary screen (AID 1508586;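 active means mean z-score across replicates of 1.96 or higher in either the MELAS or the Rieske mutant cell line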;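 further: z relative to plate mean and SD of compound and empty wells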); conditions: low glucose
# [8] = target: NAD(+) hydrolase SARM1 (Homo sapiens) (UniProt Q6SZW1); assay: blocking NAD cleavage by SARM1 SAM-TIR – cell lysate, NAD-Glo luminescence (AID 1508614;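 active means compound whose remaining NAD level is above about 45 nM, limit read from the data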); conditions: SAM-TIR HEK293T lysate NADase, at 1 µM, stronger effect = higher value
# [9] = target: Mitogen-activated protein kinase 7 (Homo sapiens) (UniProt Q13164); assay: Gal4-ERK5 driven luciferase induction – cell-based, HTS, primary screen (AID 1508626;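 active means luciferase signal above three times the same-plate solvent-only control wells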;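 further: luciferase driven by Gal4-ERK5 fusion binding five Gal4 sites before minimal TATA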); conditions: HeLa Gal4-ERK5 transactivation, 18 h, at 5 µM, stronger effect = higher value
# [10] = galactose survival enhancers in mitochondrial complex I cybrids – cell-based, galactose medium, ATP luminescence, primary screen (AID 1645843;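 active means z-score of at least 1.8 in each of two replicates, scored against plate mean and spread of sample wells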;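 further: positive z means more ATP and so rescue of galactose-driven cybrid death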); conditions: complex I mutant cybrid cells, 72 h, stronger effect = higher value
# [11] = system: Aerobactin synthetase IucA (Klebsiella pneumoniae hvKP1); assay: IucA enzyme inhibition, primary screen, biochemical, Spectrum library (AID 1346200); conditions: malachite green pyrophosphate, A620, at 8 µM, stronger effect = lower value;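 further: 100% = wells without compound and 0% = wells lacking enzyme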
# [12] = blockers of MitoPT in mitochondria (AID 1580); conditions: isolated mitochondria, permeability transition inhibition
# [13] = blockers of polyQ-driven CASP3 activation – cell-based (AID 1583); conditions: polyglutamine-induced caspase-3 activation, cell assay; stronger effect = higher value;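 tested at 10 µM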
# [14] = blockers of biotin-polyQ monomer incorporation into aggregates – biochemical, solid-phase synthetic aggregates, QA3 (AID 1585); conditions: polyQ aggregate elongation; EC50: measured here: elongation inhibition potency; inhibition: at 100 µM, stronger effect = higher value
# [15] = turbidity assay for polyglutamine aggregation inhibitors, qthio, 25 µM (AID 1588); conditions: at 25 µM, stronger effect = lower value
# [16] = yeast 75Q aggregation reduction – 75Q-TubU reporter (AID 1593); conditions: Yeast 75Q polyglutamine aggregation reporter
# [17] = restoration of touch response, mutant HTT neurons – whole organism, C. elegans mechanosensory neurons, N-terminal huntingtin (AID 1599); conditions: C. elegans polyQ-huntingtin mechanosensory neurons, stronger effect = higher value
# [18] = blockers of cytochrome c efflux from mitochondria – biochemical, purified mitochondria (AID 1603); conditions: stronger effect = lower value;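 further: mouse liver mitochondria challenged with calcium chloride; signal normalized to the plate average as 100%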
# [19] = polyglutamine aggregate formation blockers (AID 1604); conditions: polyglutamine-induced protein aggregation inhibition assay; stronger effect = higher value; tested at 2.5 µM
# [20] = glutamate transport activators, MN-1 cells, MN-1 cell line (AID 1612); conditions: MN-1 motor neuron cells, stronger effect = higher value;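 further: tested at 1 µM final; 0% = mean of DMSO vehicle wells on each plate; positive means more glutamate uptake than control and negative means less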
# [21] = 75Q-TubH aggregate inhibition, S. cerevisiae, yeast (AID 1616); conditions: S. cerevisiae 75Q-TubH polyglutamine aggregation suppression; stronger effect = higher value
# [22] = system: Hepatitis C virus NS3 helicase; assay: blockers of NS3h binding to ssDNA – biochemical, fluorescence polarization, LOPAC1280 library, primary screen (AID 687035; in the data active means inhibition above about 37%); conditions: Purified HCV NS3 helicase, Cy5-dT15 ssDNA binding fluorescence polarization; stronger effect = higher value; concentration not given here
# [23] = compounds altering Cy5-DNA-NS3h complex signal – biochemical, LOPAC1280, artefact control for HCV NS3 helicase inhibitor project (AID 687037); conditions: Cy5-DNA-NS3h complex fluorescence interference counterscreen
# [24] = blockers of cellular phospholipid synthesis – cell-based, LOPAC library, screen 4, primary screen (AID 1347384); conditions: animal cells, phospholipid biosynthesis inhibition screen; at 10 µM
# [25] = measured here: relative caspase fold change +Dox/-Dox
# [26] = measured here: total cells with miR-34 induction, stronger effect = lower value
# [27] = measured here: total cells without miR-34 induction
# [28] = MELAS cybrid survival, CellTiter-Glo 48 h, stronger effect = higher value
# [29] = Rieske KO mouse fibroblast survival, CellTiter-Glo 72 h
# Sequence of Mitogen-activated protein kinase 7 (Homo sapiens) (Q13164 whole entry, looked up, the tested form may be a part): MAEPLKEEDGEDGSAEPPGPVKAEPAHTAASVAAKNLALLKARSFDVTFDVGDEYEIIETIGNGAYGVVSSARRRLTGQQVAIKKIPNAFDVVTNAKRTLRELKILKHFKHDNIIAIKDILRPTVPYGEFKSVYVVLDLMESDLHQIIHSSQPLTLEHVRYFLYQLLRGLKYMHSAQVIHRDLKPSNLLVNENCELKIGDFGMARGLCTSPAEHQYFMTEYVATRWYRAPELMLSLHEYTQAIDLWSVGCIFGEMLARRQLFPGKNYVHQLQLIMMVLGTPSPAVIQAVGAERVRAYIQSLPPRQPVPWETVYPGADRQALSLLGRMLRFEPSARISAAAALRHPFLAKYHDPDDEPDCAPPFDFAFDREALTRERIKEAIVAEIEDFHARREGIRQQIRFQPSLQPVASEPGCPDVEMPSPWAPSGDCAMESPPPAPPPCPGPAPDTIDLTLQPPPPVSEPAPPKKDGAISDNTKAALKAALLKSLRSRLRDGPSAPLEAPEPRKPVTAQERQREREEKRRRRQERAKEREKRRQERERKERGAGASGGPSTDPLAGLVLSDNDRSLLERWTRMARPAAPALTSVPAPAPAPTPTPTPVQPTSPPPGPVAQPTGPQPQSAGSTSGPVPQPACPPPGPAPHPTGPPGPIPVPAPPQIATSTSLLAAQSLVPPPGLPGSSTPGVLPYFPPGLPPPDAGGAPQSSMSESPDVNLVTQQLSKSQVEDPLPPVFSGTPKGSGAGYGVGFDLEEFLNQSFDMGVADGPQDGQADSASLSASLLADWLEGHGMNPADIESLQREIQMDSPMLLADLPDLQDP
# Sequence of 6-phosphogluconate dehydrogenase, decarboxylating (Homo sapiens) (P52209 whole entry, looked up): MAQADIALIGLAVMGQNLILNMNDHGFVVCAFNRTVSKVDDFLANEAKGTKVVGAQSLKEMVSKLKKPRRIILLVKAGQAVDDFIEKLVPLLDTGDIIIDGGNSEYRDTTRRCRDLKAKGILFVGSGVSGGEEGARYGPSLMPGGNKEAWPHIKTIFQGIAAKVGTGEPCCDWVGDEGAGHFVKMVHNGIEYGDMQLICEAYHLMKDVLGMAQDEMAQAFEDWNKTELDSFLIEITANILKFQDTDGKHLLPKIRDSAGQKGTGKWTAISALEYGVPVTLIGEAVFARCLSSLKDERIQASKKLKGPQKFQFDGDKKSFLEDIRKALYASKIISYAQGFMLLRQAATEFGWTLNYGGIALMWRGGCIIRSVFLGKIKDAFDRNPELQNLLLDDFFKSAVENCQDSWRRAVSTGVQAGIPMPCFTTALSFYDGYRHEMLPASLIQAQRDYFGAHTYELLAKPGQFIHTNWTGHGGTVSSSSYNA
# Sequence of NAD(+) hydrolase SARM1 (Homo sapiens) (Q6SZW1 whole entry, looked up, the tested form may be a part): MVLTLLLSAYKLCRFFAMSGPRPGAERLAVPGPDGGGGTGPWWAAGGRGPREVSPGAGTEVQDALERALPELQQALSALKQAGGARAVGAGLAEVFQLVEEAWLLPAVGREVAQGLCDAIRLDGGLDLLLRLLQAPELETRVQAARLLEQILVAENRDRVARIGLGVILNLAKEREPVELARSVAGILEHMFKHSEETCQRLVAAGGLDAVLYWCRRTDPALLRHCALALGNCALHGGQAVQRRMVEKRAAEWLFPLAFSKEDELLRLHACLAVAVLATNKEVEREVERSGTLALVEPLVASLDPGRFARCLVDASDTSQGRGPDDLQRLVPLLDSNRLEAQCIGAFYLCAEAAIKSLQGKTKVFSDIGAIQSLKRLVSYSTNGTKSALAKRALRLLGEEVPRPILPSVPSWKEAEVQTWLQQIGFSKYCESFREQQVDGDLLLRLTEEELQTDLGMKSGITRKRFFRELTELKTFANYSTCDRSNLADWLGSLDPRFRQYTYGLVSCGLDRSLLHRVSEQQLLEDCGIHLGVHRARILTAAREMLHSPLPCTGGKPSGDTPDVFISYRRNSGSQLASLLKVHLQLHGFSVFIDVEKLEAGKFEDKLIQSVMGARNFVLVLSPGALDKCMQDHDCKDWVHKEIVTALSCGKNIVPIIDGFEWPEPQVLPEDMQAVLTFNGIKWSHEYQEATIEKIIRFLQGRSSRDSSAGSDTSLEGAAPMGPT
# Sequence of ATP-dependent translocase ABCB1 (Homo sapiens) (P08183 whole entry, looked up): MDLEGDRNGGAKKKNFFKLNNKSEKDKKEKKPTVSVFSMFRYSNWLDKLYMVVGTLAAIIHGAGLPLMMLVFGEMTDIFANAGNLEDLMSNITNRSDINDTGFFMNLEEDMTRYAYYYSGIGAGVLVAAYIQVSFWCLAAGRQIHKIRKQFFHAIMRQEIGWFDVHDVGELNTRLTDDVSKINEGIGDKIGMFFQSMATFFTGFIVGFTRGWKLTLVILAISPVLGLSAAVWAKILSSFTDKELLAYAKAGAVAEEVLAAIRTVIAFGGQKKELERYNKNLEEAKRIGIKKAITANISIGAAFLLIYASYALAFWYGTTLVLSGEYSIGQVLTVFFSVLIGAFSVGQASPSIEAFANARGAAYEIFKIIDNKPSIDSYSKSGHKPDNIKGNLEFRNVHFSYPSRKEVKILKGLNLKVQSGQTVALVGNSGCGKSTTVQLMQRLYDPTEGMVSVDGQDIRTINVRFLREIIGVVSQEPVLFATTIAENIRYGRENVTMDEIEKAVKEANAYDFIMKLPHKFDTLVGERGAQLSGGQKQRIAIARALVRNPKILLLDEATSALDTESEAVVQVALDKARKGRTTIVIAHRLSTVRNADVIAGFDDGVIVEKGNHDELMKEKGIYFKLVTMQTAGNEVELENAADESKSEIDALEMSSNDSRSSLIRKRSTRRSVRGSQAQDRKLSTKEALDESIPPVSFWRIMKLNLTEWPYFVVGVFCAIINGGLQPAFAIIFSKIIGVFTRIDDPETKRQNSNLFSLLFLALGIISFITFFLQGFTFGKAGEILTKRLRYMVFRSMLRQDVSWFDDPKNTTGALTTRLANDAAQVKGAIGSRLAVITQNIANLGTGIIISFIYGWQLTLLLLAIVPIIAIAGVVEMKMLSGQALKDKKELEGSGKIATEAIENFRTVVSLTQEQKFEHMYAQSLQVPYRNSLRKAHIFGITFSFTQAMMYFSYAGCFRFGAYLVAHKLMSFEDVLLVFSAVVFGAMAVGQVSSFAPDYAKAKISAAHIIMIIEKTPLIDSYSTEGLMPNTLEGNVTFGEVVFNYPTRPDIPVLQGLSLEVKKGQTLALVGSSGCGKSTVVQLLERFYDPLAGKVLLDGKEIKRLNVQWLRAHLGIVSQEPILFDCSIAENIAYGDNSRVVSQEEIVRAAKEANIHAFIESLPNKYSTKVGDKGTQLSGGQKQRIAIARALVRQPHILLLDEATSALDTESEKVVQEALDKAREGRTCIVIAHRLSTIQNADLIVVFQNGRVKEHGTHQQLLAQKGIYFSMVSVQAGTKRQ
structure (smiles),measurement,setting,value
Oc1ccc2c3c1O[C@H]1[C@@H](O)CC[C@@]4(O)[C@@H](C2)N(CC2CCC2)CC[C@]314,fluorescence slope change,[1],211% (active)
same,survival,[2],24.5 (inactive)
same,parasite load remaining,[3],32.6% (inactive) and 106% (inactive) and 79.1% (inactive)
same,viability,[3],52.8% and 85.6% and 172%
same,inhibition,[4],-20.2% (inactive)
same,remaining activity,[5],118% (inactive)
same,fold change,[6]; stronger effect = lower value,0.924 (inactive) and 0.934 (inactive)
same,fold change,[6]; [25],1.19 and 1.05
same,cell count,[6]; [26],9080 and 10200
same,cell count,[6]; [27],9820 and 11000
same,z-score,[7]; [28],0.883 (inactive) and 0.331 (inactive)
same,z-score,[7]; [29],0.202 and -0.251
same,remaining NAD,[8],10 nM (inactive)
same,luciferase signal,[9],52 AU (inactive)
same,z-score,[10],0.78 (inactive)
CC(C)Nc1nc(Cl)nc(NC(C)C)n1,inhibition,[4],-12% (inactive)
same,activity remaining,[11],111% (inactive)
same,luciferase signal,[9],52 AU (inactive)
O=C(O)c1ccccc1-c1c2cc(Br)c(=O)cc-2oc2[c]([Hg])c(O)c(Br)cc12,EC50,[12],10 µM (active)
same,inhibition,[13],39.1%
same,EC50,[14],38 µM
same,inhibition,[14],61.6% (active)
same,aggregation (% of control),[15],41.9% (active)
same,score,[16],0.07
same,rescue above control,[17],0
same,cytochrome c release ratio,[18],1.39
same,inhibition of aggregation,[19],57.7%
same,glutamate uptake change,[20],-7.36%
same,aggregation suppression score,[21],0.0281
same,survival,[2],18.6 (inactive)
same,parasite load remaining,[3],62.4% (inactive) and 40.3% (inactive)
same,viability,[3],57.8% and 97.8%
same,inhibition,[4],2.12% (inactive)
same,activity remaining,[11],-1.02% (active)
same,fold change,[6]; stronger effect = lower value,0.908 (inactive)
same,fold change,[6]; [25],2.08
same,cell count,[6]; [26],11900
same,cell count,[6]; [27],13100
same,remaining NAD,[8],56 nM (active)
same,luciferase signal,[9],52 AU (inactive)
C#C[C@]1(O)CC[C@H]2[C@@H]3CCC4=CC(=O)CC[C@]4(C)[C@H]3CC[C@@]21C,parasite load remaining,[3],27.4% (inactive) and 14.2% (inactive)
same,viability,[3],48.6% and 66.5%
same,inhibition,[4],7.17% (inactive)
same,fold change,[6]; stronger effect = lower value,0.927 (inactive) and 0.887 (inactive)
same,fold change,[6]; [25],1.32 and 1.63
same,cell count,[6]; [26],8580 and 9180
same,cell count,[6]; [27],9250 and 10300
same,z-score,[7]; [28],-0.171 (inactive) and 0.217 (inactive)
same,z-score,[7]; [29],-0.0237 and 0.861
same,remaining NAD,[8],10 nM (inactive)
same,luciferase signal,[9],68 AU (inactive)
same,z-score,[10],0.355 (inactive)
CC[C@@]1(O)C[C@H](O[C@H]2C[C@H](N(C)C)[C@H](O)[C@H](C)O2)c2c(cc3c(c2O)C(=O)c2c(O)cccc2C3=O)[C@H]1C(=O)OC,inhibition,[13],61.1%
same,score,[16],0.65
same,rescue above control,[17],1.11
same,cytochrome c release ratio,[18],3.13
same,inhibition of aggregation,[19],90.8%
same,glutamate uptake change,[20],-25.9%
same,aggregation suppression score,[21],0.115
same,parasite load remaining,[3],0.915% (inactive)
same,viability,[3],15.1%
same,inhibition,[4],-8.44% (inactive)
same,activity remaining,[11],107% (inactive)
same,luciferase signal,[9],5360 AU (active)
CC(C)=CCOc1c2occc2cc2ccc(=O)oc12,parasite load remaining,[3],18.8% (inactive)
same,viability,[3],92.7%
same,inhibition,[22],-2% (inactive)
same,fluorescence ratio (interference),[23],1 (inactive)
same,inhibition,[4],4.77% (inactive)
same,activity remaining,[11],108% (inactive)
same,fold change,[6]; stronger effect = lower value,1.08 (inactive)
same,fold change,[6]; [25],1.1
same,cell count,[6]; [26],8640
same,cell count,[6]; [27],8010
same,outcome,[24],inactive
same,z-score,[10],0.56 (inactive)
